From PubChem
A selection: hits, their analogues and other compounds. The true share with any hit is near 1.3%.
EBV gp42 inh: EBV gp42 inhibition | inhibition, % (tested at 21.74 µM) | Q1HVG2 | Fluorescence polarization binding assay, mP read-out | 220,000 compounds, 0.42% hits; in the data active means inhibition above about 50%
MCL1-BIM inh: MCL1-BIM-BH3 interaction inhibition (human); GST-MCL1 / FITC-Bim-BH3 fluorescence polarization; inhibition, % at 10.9 µM; 320,000 compounds, 0.68% hits;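 active means inhibition above the mean inhibition of all tested compounds plus 3 SD, set per campaign, cut at about 40% in these data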;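 further: 0% = DMSO wells and 100% = unlabeled Bim-BH3 peptide control; higher means more loss of mP so more displacement of Bim peptide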
Target sequence (Q07820 whole entry, looked up): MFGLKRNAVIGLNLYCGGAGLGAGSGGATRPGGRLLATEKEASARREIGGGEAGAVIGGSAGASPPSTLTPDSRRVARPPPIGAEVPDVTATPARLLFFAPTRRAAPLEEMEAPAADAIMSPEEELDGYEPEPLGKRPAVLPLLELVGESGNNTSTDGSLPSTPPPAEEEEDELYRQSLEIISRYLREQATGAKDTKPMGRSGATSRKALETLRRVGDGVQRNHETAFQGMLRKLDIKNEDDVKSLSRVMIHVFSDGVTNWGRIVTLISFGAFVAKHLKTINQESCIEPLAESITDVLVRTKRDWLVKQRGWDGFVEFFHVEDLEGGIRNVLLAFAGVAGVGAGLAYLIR
Bcl-xL primary: blocks human Bcl-xL binding to Bim BH3 peptide. Q07817. GST-Bcl-xL / FITC-Bim BH3 peptide fluorescence polarization. inhibition, % at 10.9 µM. 320,000 compounds, 0.7% hits. AID 2129;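 active means inhibition above the mean of all tested compounds plus 3 SD, cutoff set per campaign, cut at about 30% in these data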;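 further: 0% = DMSO wells and 100% = unlabeled Bim-BH3 peptide competitor; inhibitors lower millipolarization by displacing the labeled peptide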
Target sequence (Q07817 whole entry, looked up): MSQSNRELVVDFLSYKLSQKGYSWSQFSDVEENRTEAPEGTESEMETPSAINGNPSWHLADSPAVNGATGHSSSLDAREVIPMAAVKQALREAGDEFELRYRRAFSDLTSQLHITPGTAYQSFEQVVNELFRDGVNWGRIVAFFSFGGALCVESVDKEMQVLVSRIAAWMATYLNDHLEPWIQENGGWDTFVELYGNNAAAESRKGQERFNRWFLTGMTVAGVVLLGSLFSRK
GLD-1 RNA inh: GLD-1-TGE RNA interaction inhibition (C. elegans); purified GLD-1 + fluorescein TGE RNA, fluorescence polarization; inhibition, % at 5.96 µM; 320,000 compounds, 0.44% hits;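 active means percent inhibition above a per-plate cutoff, the plate mean of test compounds plus 3 SD, cut at about 30% in these data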;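 further: 0% = DMSO wells with GLD-1 and probe and 100% = wells lacking GLD-1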
MEX-5 binding: C. elegans MEX-5 TCR-2 RNA binding activity; 300,000 compounds, 0.38% hits; Q9XUB2; activity score (negative = inhibition of binding), % at 10 µM; MEX-5/FITC-TCR2 RNA binding, fluorescence polarization; hits give low values; AID 1832;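 active means inhibition past about -25% in most replicates, and total fluorescence under double the plate's negative control median, limit read from the data; inconclusive means replicates evenly split on the limit, or fluorescence at least double controls; inactive means too little inhibition in most replicates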;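 further: 0% = DMSO and -100% = 5 µM competing unlabeled TCR2 RNA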
An asterisk follows results filed as active; ? = inconclusive; / = not tested or not shown.

SMILES	EBV gp42 inh	MCL1-BIM inh	Bcl-xL primary	GLD-1 RNA inh	MEX-5 binding
Cc1ccccc1C(=O)N1CCC(C(=O)N2CCCc3ccccc32)CC1	/	2	2	4	/
COc1ccc(/C=C2\OC(=S)N(C)C2=O)cc1	2	5	4	1	1
OCCCc1nc2n(n1)C(c1ccccc1Cl)C=C(c1cccs1)N2 (centres undefined)	25	42*	37*	30	-15
COc1cc(N2CCCC2)c(OC)cc1/C=C(/C#N)c1ccc(Br)cc1	95*	-37	-34	-60	-10
Cc1occc1-c1nnc(SCC(=O)c2c[nH]c3ccccc23)n1C	144*	-6	1	-4	/
CC(C)Cc1nnc(NC(=O)CCC(=O)N2CCC(C)CC2)s1	/	-3	7	3	0
CC(=O)Nc1ccc2ccccc2c1	0	0	0	3	-3
O=C(CN1C(=O)c2ccccc2S1(=O)=O)Nc1ncc(Cl)cc1Cl	/	/	/	57*	/
Cc1cc2cc(CNC(=O)CCC(=O)O)ccc2n1C	-18	15	18	17	-4
COc1ccc(-c2cc3c(=O)n(CC(=O)Nc4ccc(C(C)=O)cc4)ncn3n2)cc1	/	-4	73*	7	-3
CC(C)OCCCn1c(=NC(=O)c2ccncc2)c(C#N)cc2c(=O)n3ccccc3nc21	44	37	34*	17	-5
CCOc1ccc(N2C(=O)S/C(=C\c3cc(OC)c(OC)c(OC)c3)C2=O)cc1	-7	-1	-2	3	0
COc1cc(NC(=O)c2ccccc2Cl)c2ncccc2c1	/	5	8	5	2
Cc1c(NC(=O)Nc2cccc(F)c2)c(=O)n(-c2ccccc2)n1C	/	3	8	121*	-1
O=[N+]([O-])c1cc(/C=N\Nc2nccs2)ccc1O	93*	/	/	/	-100*
Cc1ccc(Oc2ccc(-c3nc(N)nc(N)n3)cc2)cc1C	-10	2	9	2	0
CCOc1cccc(CN2CCC(CCC(=O)NC3CC3)CC2)c1O	/	12	8	-8	-2
CN(C)CCNc1oc(COc2ccc(Cl)cc2Cl)nc1C#N	12	42*	34*	26	-2
CC(=O)N1CCc2cc(S(=O)(=O)NCCCN3CCC(C)CC3)ccc21	/	-4	5	3	/
COc1ccc(-c2cc(=O)c3c(O)cc(O)cc3o2)cc1	/	4	0	3	/
COC(=O)c1scc2c(=O)cc(C(F)(F)F)[nH]c12	41	40	35*	29	-15
CCOc1ccc(-c2csc(NC(=O)CSC3=NC(=O)CN3C(C)=O)n2)c2ccccc12	130*	0	1	-7	0
COc1cc(C(=O)Nc2nc3ccccc3[nH]2)ccc1OC(F)F	-8	-6	73*	1	2
O=C(/C=C/Nc1cccc(O)c1)c1ccccc1	-11	10	16	2	0
CC(=O)N(Cc1c(C#N)c2ccccc2n1C)c1ccccc1	-12	-2	-5	-6	3
SMILES	EBV gp42 inh	MCL1-BIM inh	Bcl-xL primary	GLD-1 RNA inh	MEX-5 binding
COc1ccccc1NC(=O)CC(c1ccc(OC(C)C)cc1)c1ccccc1OC (centres undefined)	70*	4	2	-3	0
CN(Cc1nc(-c2cccs2)no1)CC(O)c1ccccc1 (centres undefined)	-13	3	7	1	-2
Clc1ccc(/C=N/NC(=Nc2ccccc2)c2ccccn2)c(Cl)c1	2	4	0	-1	0
O=S(=O)(Nc1ccc2c(c1)OCCO2)c1cccc2cccnc12	99*	-1	6	3	-3
CCOc1ccc(Cc2c(C)[nH]c3ccc(C(=O)O)cc3c2=S)cc1	/	31	31*	21	-5
CCC1(C(=O)c2ccc(Cl)cc2)C2c3ccccc3OC(=O)C21C(=O)Nc1ccccc1 (centres undefined)	5	4	-4	6	0
CCOC(=O)c1c(C)oc2cc(Cl)c(O)c(CN(C)C)c12	5	4	1	1	0
CC1(OC(=O)C2CCCC2)C(=O)C=C2C=C(C3CC3)OC=C2C1=O (centres undefined)	/	42*	50*	44*	-12
FC(F)(F)c1ccc(C2Nc3cccc4cccc(c34)N2)cc1	4	/	/	/	/
Cc1cc(C(=O)OCC(=O)NC2CCS(=O)(=O)C2)c2ccccc2n1 (centres undefined)	-13	-3	0	-1	1
COc1ccc(C(=O)Nc2ccc(S(=O)(=O)Nc3nccc(C)n3)cc2)cc1	/	10	11	-3	0
CCN(CC)c1ccc(/C=C/c2cccc[n+]2C)c(OC)c1	/	-50	-13	42*	?
Nc1scc2c(C(=O)N/N=C/c3ccc(Cl)cc3)nn(-c3ccccc3)c(=O)c12	-9	40*	43*	11	-4
COc1cc(/C=C/C(=O)N2CCN(C(=O)/C=C/c3cc(OC)c(OC)c(OC)c3)CC2)cc(OC)c1OC	/	0	4	109*	2
Oc1cccc2ccc[n+](CC(O)Cn3c4ccccc4c4ccccc43)c12 (centres undefined)	-7	11	1	6	1
COC(=O)[C@]1(C)N[C@H](CN(C)C(=O)COc2ccccc2)[C@@H]2C(=O)N(C)C(=O)[C@@H]21	/	/	/	1	/
Cc1ccc(S(=O)(=O)c2cc3c(=O)n4ccccc4nc3n(CCc3ccccc3)c2=N)cc1	/	-4	0	4	-32*
Cc1ccc(-n2ncc3c(SCc4cccnc4)ncnc32)c(C)c1	-6	/	/	/	0
CCOC(=O)c1c(C)[nH]c(O)c1C=Nc1ccc(C(F)(F)F)cc1	-7	7	-2	37*	-3
CSc1nnc(N2C(=O)C(O)=C(C(=O)c3ccco3)C2c2cccc(Cl)c2)s1 (centres undefined)	/	33	39*	37*	-26*
O=S(=O)(Nc1cccc(S(=O)(=O)N2CCCC2)c1)c1cccs1	/	/	/	4	/
Cc1cc(C)cc(NC(=S)NCCN(C2CCCCC2)C2CCCC2)c1	5	7	5	6	1
CCN(CC)C(=S)Oc1ccc(Cl)cc1Cl	-11	4	-3	3	3
O=[N+]([O-])c1ccc(/C=N/n2c(CO)nc3ccccc32)s1	53*	28	18	-9	-35*
Cc1cc(C)c(C#N)c(SCC(=O)N2CCN(Cc3ccccc3)CC2)n1	13	8	6	2	1
COc1cc2c(cc1OC)C(c1ccc(-c3ccc(Cl)cc3Cl)o1)=NCC2	1	2	1	5	-36*
COc1ccc(C)cc1NC(=O)C1CCCN(S(=O)(=O)c2cccnc2)C1 (centres undefined)	/	-8	1	7	1
O=C1/C(=C/c2ccc(Br)cc2)Oc2cc(O)ccc21	/	24	21	76*	-40*
CC(C)c1ccc(Nc2c([N+](=O)[O-])c(=O)n(C)c3ccccc23)cc1	4	3	7	4	2
